# Hits are enriched below; roughly 7.3% of the tested compounds scored in any of these assays.
# FLuc modulator – counter-screen for miR-21 project: firefly luciferase inhibitors or activators; purified FLuc, Km substrates, luminescence inhibition; Potency, µM (top dose mostly 57.5 µM), for inactives: at the top dose activity change, negative = inhibition, hits mostly inhibitors; 360,000 compounds, 6.9% hits; AID 588342;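 further: plate controls were vehicle for no effect and reference inhibitor for full effect; nearly all actives have a fitted effect of over 55% in size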
# Target sequence (P08659 whole entry, looked up): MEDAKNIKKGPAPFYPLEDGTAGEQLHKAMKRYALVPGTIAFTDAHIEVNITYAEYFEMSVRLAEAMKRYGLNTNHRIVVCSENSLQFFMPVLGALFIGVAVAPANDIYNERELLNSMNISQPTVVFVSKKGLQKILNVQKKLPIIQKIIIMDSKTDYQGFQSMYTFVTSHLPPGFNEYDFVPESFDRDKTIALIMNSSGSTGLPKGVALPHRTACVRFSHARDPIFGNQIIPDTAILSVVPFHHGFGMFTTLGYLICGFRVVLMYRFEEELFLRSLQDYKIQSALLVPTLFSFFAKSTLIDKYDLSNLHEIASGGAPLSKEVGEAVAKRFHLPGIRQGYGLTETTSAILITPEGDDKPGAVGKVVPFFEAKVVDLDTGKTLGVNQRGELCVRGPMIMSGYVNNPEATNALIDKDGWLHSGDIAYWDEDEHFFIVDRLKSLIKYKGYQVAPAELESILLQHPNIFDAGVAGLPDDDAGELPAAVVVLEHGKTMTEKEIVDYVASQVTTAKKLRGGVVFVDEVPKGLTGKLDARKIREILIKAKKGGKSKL
#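 Biochemical qHTS of compounds, final roughly 60 µM downward over six points, against 10 nM purified firefly luciferase using Km concentrations of substrates (10 uM D-luciferin, 10 uM ATP) in Tris acetate pH 7.5 buffer; luminescence output.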
# ELG1 genotox – genotoxicity induction in ELG1-luciferase HEK293T cells; HEK293T ELG1-luciferase reporter, luminescence, 16 h; Potency, µM (doses to about 46 µM), without a hit: top-dose activity change, positive = activation, hits mostly activators; 330,000 compounds, 1.3% hits; AID 504466; further: % of control where 0% means no effect; nearly all actives have a fitted effect of over 60% in size
#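 DMSO vehicle served as control against compound-treated ELG1-luciferase HEK293T cells; exposure lasted 16 hr at 37 °C and 5% CO2, followed by ONE-Glo luminescence detection after 30 min.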
# NPC1 promoter act – NPC1 promoter activation; Huh7 NPC1 promoter luciferase reporter, 24 h; Potency, µM (highest dose often 9.22 µM), for inactives: at the highest dose activation, usual class: activators; 320,000 compounds, 2.4% hits; AID 485313; further: % of control where 0% means no effect; nearly all actives have a fitted effect of over 60% in size
#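 Cells: Huh7 expressing luciferase under the NPC1 promoter, 1500/well. Seeded 2 h, compound added, incubated 24 h at 37 °C. Luciferase reagent, 10 min ambient, then luminescence.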
# SMN2 splice up – increases expression of the SMN2 splice variant; HEK293 SMN2-luciferase splicing reporter, luminescence, 30-36 h; Potency, µM (titrated, usually from 46.1 µM), inactives show at the highest dose activity change, positive = activation, actives largely listed as activators; 210,000 compounds, 2.8% hits; AID 1458; further: % of control where 0% means no effect; nearly all actives have a fitted effect of over 55% in size
#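 HEK293 cells carry an SMN2 […]–luciferase reporter in which exon 7 inclusion puts luciferase in frame. Cells were plated 10-12 h before compound addition, then incubated 30-36 h at 37C. ONE-Glo luminescence was read; sodium butyrate at 4.5 mM final served as control.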
# uPA surface inh – cell surface uPA generation inhibition; cell surface uPA generation assay, qHTS; Potency, µM (top dose mostly 38.3 µM), without a hit: at the top dose activity change, negative = inhibition, actives largely listed as inhibitors; 330,000 compounds, 0.31% hits; AID 540303; active means well fitted inhibition curve with a large enough effect; inconclusive means small, poorly fitted or top-dose-only effect; inactive means no such curve, though single readings can be large or run the other way; tested in mouse RAW 264.7 cells; further: on the % scale 0 is the no-effect control and ±100 the full control effect; nearly all actives have a fitted effect of over 55% in size
# Rab9 promoter act – activators of Rab9 promoter; Huh7 Rab9 promoter-luciferase reporter, luminescence, 24 h; AID 485297; Potency, µM (titrated, usually from 9.22 µM), inactives show at the highest dose activation, negative = inhibition, usual class: activators; 320,000 compounds, 2.8% hits; further: % of control where 0% means no effect; nearly all actives have a fitted effect of over 60% in size
#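 Rab9 promoter-driven luciferase in stably transfected Huh7 cells; 1500 cells/well rested 2 h, exposed to compound in DMSO for 24 h at 37 °C, 5% CO2. Luminescence read 10 min after adding luciferase reagent at ambient temperature.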
# The depositor's hits bear a star; ? = inconclusive; . = not tested or not shown; [ ] = dose if it differs, or a comment. Unless noted, the call rests on the fitted dose curve; in most records, active means well fitted curve in the direction sought with a large enough effect; inconclusive means small, poorly fitted or top-dose-only effect, or another doubt; inactive means no such curve, though single readings can be large; an effect the other way counts as inactive or inconclusive. Potency means the concentration at half of the fitted maximal effect.
SMILES,FLuc modulator,ELG1 genotox,NPC1 promoter act,SMN2 splice up,uPA surface inh,Rab9 promoter act
COc1ccc(C)cc1NC(=O)C1CCC(CNS(=O)(=O)c2ccc3c(c2)CCCC(=O)N3)CC1 (configuration not stated),-5%,.,.,.,.,.
COc1ccc(-c2cc(-c3c(O)c(OC)c4occc4c3OC)[nH]n2)cc1OC,17µM*,-5%,3%,-12%,-2%,11%
O=C(/C=C/c1ccccc1)c1ccc2c(c1)OCCCCO2,0.38µM*,?,1µM*,?,-1%,1.1µM*
Cc1nccc(-c2cccc(NC(=O)Nc3ccc(Cl)cc3)c2)n1,4.8µM*,-14%,-5%,.,-2%,-3%
COc1ccc(-c2nc(SCC(=O)Nc3cccc(S(N)(=O)=O)c3)n[nH]2)cc1,1.7µM*,12%,23%,.,-13%,25%
COc1ccc(N2CCN(C(=O)COc3ccc4ccccc4c3)CC2)cc1,-2%,0%,-3%,1%,-2%,-1%
CC(C)(C)C(=O)Nc1ccc(C(=O)COC(=O)C2CC2)cc1,7.6µM*,11%,?,.,3%,3.5µM*
N/C(=N\OC(=O)CCCc1ccccc1)c1ccccc1,4.8µM*,?,9%,.,5%,17%
COc1ccc(/C=N/Nc2ncnc3scc(-c4ccccc4)c23)cc1OC,?,-9%,-2%,2%,.,7%
CN(C)CCNC(=O)C1CCN(c2ncnc3c2nc2n3CCCCC2)CC1,-4%,.,.,.,.,.
O=C(OCc1cc(=O)n2nc(-c3cccs3)sc2n1)c1cccc(F)c1,1%,.,.,.,.,.
O=C(/C=C/c1ccccc1)Nc1cccnc1Oc1ccccc1F,4.8µM*,9%,?,.,-4%,?
O=C1CN(c2nc(-c3cccs3)nc3sc4c(c23)CCCC4)CCN1,6µM*,?,-37%,?,3%,-45%
CC(C)NC(=O)c1ccc(NC(=O)N2CCCCc3ccccc32)cc1,-4%,.,.,.,.,.
COc1ccccc1NC(=O)C(=O)Nc1ccccn1,8.5µM*,?,4µM*,16µM*,?,3.2µM*
CCc1ccc(C(=O)c2cn(CC(=O)Nc3cccc(OC)c3)c3ccc(OC)cc3c2=O)cc1,5%,.,0%,-7%,.,-2%
O=C(N/N=C/c1ccc(-c2ccc(Cl)c(C(=O)O)c2)o1)c1cc2c(ccc3ccccc32)o1,21µM*,5%,13%,.,-3%,1%
N#C/C(=C/c1ccc2c(c1)OCO2)C(=O)Nc1ccc(O)cc1,?,?,-7%,-10%,-11%,21%
CCCOc1ccc(/C=N/NC(=O)c2nnn(-c3nonc3N)c2-c2cccs2)cc1OC,11µM*,-9%,15%,.,-4%,-2%
COc1ccc(S(=O)(=O)N2CCCCC2)cc1NC(=O)c1ccc([N+](=O)[O-])o1,-1%,-10%,-7%,-40%,-1%,-20%
O=C(N/N=C/c1cccnc1)c1ccc([N+](=O)[O-])cc1,15µM*,0%,-4%,-12%,-2%,-2%
COC(=O)c1ccc(/C=N/Nc2nc(C)c(C)s2)cc1,1.1µM*,-7%,0.35µM*,.,-1%,0.45µM*
COc1ccccc1/C=N/Nc1nccnc1Cl,12µM*,18µM*,27%,-21%,-14%,?
COc1ccc(-c2cc(C(=O)Nc3ccc(C(N)=O)cc3)c3ccccc3n2)cc1OC,3.4µM*,-1%,10%,?,2%,25%
COC(=O)c1ccc(N2NC(=O)/C(=C/c3cc(OC)c(O)c(OC)c3)C2=O)cc1,8.5µM*,0%,2%,.,3%,-9%[1.84 µM]
SMILES,FLuc modulator,ELG1 genotox,NPC1 promoter act,SMN2 splice up,uPA surface inh,Rab9 promoter act
Cc1ccc2nc(NC(=O)c3cccs3)sc2c1,0.48µM*,0.26µM*,0.5µM*,2.5µM*,-13%,?
CCOC(=O)c1ccc(Nc2ncnc3nc[nH]c23)cc1,?,?,?,10µM*,-7%,?
O=C(Nc1ccccc1)Nc1ccc(C(=O)N2CCOCC2)cc1,13µM*,?,?,20µM*,-9%,1%
O=C(OCC(=O)N1CCc2ccccc21)c1cccnc1Cl,11µM*,?,18%,2%,.,5%
CCCCC(=O)N1CCN(c2nc(-c3ccc(F)cc3)cs2)CC1,?,-3%,-5%,.,6%,3%
O=C1/C(=C/c2ccc(O)cc2)COc2ccccc21,0.76µM*,10µM*,0%,.,-2%,-2%
N=c1oc2cc(O)ccc2cc1C(=O)Nc1ccc(Cl)cc1,3µM*,?,2.2µM*,.,-15%,3.2µM*
CCC(=O)N1CCc2cc(S(=O)(=O)NCCC(=O)NC(C)c3ccccc3)ccc21 (configuration not stated),4%,.,.,-6%,.,.
O=C(N/N=C/c1cccc(O)c1)c1ccc(COc2cccc3cccnc23)cc1,17µM*,15%,-14%,12%,-7%,2%
Clc1ccc(CSCCc2ccncc2)cc1Cl,.,.,.,-5%[9.22 µM],.,.
Clc1cccc(OCc2nnc(-c3ccccc3Br)o2)c1,?,18%,26%,.,5%,17%
O=C(Nc1ccc(OC(F)(F)F)cc1)c1ccc2ccccc2n1,?,1%,1%,-43%,1%,6%
CC1=CSC2=NC(=O)/C(=C/c3cccc(OC(=O)c4ccco4)c3)C(=N)N12,?,0%,0%,2%,4%,0%
O=C1c2ccccc2C(=O)N1Cc1nc(-c2ccccn2)no1,-15%,.,.,-13%,1%,.
O=C(Nc1ccc2c(c1)CCC2)Nc1ccc(F)cc1F,?,?,1.3µM*,.,-14%,0.79µM*

# Assay outcomes from PubChem BioAssay.
